This is a sample that favours compounds with a hit; in the whole collection about 7.9% have one here.
HER2 expr 66K: inhibitors of Her2 protein expression, primary screen, SKBR-3 cells, AlphaScreen, 66K library | hit rate 0.69% among 65,000 | HER2 level % of control, % at 10 µM | AID 645, 2007 | SKBR-3 HER2 protein level, 18-24 h; active compounds read low;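 active = HER2 level under 5% of the carrier-only control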;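 note: 100% = DMSO carrier and 0% = 500 nM PU-H71 HSP90 inhibitor; lower value means stronger loss of Her2 protein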
M1 ag: M1 muscarinic receptor agonists, primary screen, CHO-M1 cells, Fluo-4 calcium, agonist mode; Muscarinic acetylcholine receptor M1; hit rate 3% among 64,000; Fluo-4 calcium fluorescence; active compounds read high; B-score at 10 µM;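 active = fluorescence rise, raw or as B-score row- and column-corrected plate score, outside the 99.7% band of its plate's samples, either direction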
Cav3 T inh: Cav3.2 calcium influx blockers – cell-based, Fluo-4 calcium fluorescence, FDSS, MLSMR library, primary screen. Cav3.2-expressing cells; active compounds read low. B-score at 10 µM. Voltage-dependent T-type calcium channel subunit alpha-1H (Homo sapiens), O95180. hit rate 4% among 100,000;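 active = single-dose well whose peak fluorescence ratio is a statistical outlier from its plate by either plate-standardised score or position-corrected B-score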
PLAP act: PLAP enzyme activators, biochemical, luminescence, HTS | Alkaline phosphatase, placental type (Homo sapiens), P05187 | activation fold at 20 µM | hit rate 1.2% among 96,000 | purified PLAP enzyme, luminescent substrate read-out; active compounds read high; in the data active = activation fold above about 2
M1 antag: antagonists of rat M1 muscarinic receptor. hit rate 3.4% among 64,000. AID 628, 2007. B-score at 10 µM. CHO-M1 cells, Fluo-4 calcium, ACh EC80 antagonist mode; active compounds read low. Muscarinic acetylcholine receptor M1 (Rattus norvegicus), P08482;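 active = calcium fluorescence response, raw or row-and-column corrected B-score, differing from the plate sample mean either way at a set confidence level, mostly lower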
Target sequence (P08482 whole entry, looked up): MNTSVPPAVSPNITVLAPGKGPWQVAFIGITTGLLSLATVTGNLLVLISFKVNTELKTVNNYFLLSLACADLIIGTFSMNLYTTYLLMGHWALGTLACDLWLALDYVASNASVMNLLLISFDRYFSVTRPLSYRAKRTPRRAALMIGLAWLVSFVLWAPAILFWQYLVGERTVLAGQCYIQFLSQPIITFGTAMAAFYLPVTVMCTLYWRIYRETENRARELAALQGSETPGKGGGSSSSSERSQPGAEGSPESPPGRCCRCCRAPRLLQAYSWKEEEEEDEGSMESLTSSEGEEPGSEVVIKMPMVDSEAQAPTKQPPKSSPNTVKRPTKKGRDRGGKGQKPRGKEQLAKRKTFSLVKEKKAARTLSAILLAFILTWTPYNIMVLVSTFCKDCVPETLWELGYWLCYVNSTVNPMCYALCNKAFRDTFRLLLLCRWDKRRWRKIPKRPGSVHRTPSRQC
The depositor's hits bear a star; · = no result given.

SMILES | HER2 expr 66K | M1 ag | Cav3 T inh | PLAP act | M1 antag
O=S(=O)(NCCSCc1ccc(Cl)cc1Cl)c1ccc2c(c1)OCCO2 | · | · | -4.5* | 0.8 | ·
CCCn1nc(NC(=O)CC(C)C)c2cc3ccccc3nc21 | 155 | 0.65 | -0.37 | 1 | -0.85
COc1ccc(/C=N/c2oc(-c3ccccc3)cc2C#N)cc1OC | · | · | 0.56 | 1 | ·
Cc1ccc(C2CC(c3ccccc3)=NN2C(=S)Nc2ccccc2)o1 (centres undefined) | · | · | -7.5* | 0.9 | ·
CSc1ccc(S(=O)(=O)Nc2ccc(F)cc2)cc1 | 110 | -1.4 | -5.1* | 1.1 | -1.4
Cc1cccc2cc(CN(Cc3nnnn3Cc3ccco3)C3CCCC3)c3nnnn3c12 | 81 | -0.39 | · | 1.4 | 2.4*
COCc1cc(=O)[nH]c(Nc2nc(C)c3ccc(C)cc3n2)n1 | 39 | 1.1 | · | · | -0.39
COc1ccc(O)c(-c2cn[nH]c2-c2cccs2)c1 | 114 | 0.86 | -1.3 | 1.4 | -1
CCN(CC)S(=O)(=O)c1ccc(NC(=O)CN(c2cccc(C)c2)S(C)(=O)=O)cc1 | · | · | -4.4* | · | ·
COc1ccc(S(=O)(=O)N2CCOC2CNC(=O)C(=O)NCCc2c[nH]c3ccccc23)cc1C (centres undefined) | · | · | -3.5* | · | ·
CCCSC1=C(C#N)C(c2cccs2)C(C(=O)Nc2ccccc2)=C(C)N1 (centres undefined) | · | · | -2.7* | · | ·
CN(CC(CC(=O)Nc1nncs1)c1ccccc1)S(=O)(=O)c1ccc(Br)cc1 (centres undefined) | · | · | -9.5* | 1.4 | ·
O=C(CN1/C(=C(/O)c2ccccc2)C(=O)c2ccccc2S1(=O)=O)c1ccccc1 | · | · | -6.9* | 1.3 | ·
COc1cccc(CNc2ccc(Br)cn2)c1O | 70 | 1.1 | -6.5* | 0.9 | -0.36
COc1ccc(-c2[nH]ncc2-c2cnc(C)s2)c(O)c1 | 91 | 0.085 | -0.47 | 2.9* | -0.76
O=C1CC(c2ccco2)CC(O)=C1C=NCCN1CCNCC1 (centres undefined) | 97 | -0.93 | 0.43 | 1.2 | -0.7
COc1ccc(C(=O)CSc2nnc(CNc3nc(-c4ccccc4)cs3)n2C)cc1 | 71 | 0.84 | -5.7* | 1.4 | -0.037
Cc1ccc(C(=O)CSc2nnc(-c3ccco3)n2Cc2ccccc2)cc1 | 58 | -0.011 | -3.2 | 0.9 | -1.2
Cc1cc(C)cc(N(C(=O)Cc2cccs2)C(C(=O)NC2CCCCC2)c2ccccn2)c1 (centres undefined) | · | · | -5.3* | 1.1 | ·
O=C(CSc1nnc(-c2cccs2)n1-c1ccccc1)NCc1ccc2c(c1)OCO2 | 106 | 0.21 | -0.99 | 1.1 | 0.54
CC1Sc2ccccc2N(CC(=O)N(C(C)C)C(C)C)C1=O (centres undefined) | · | · | 0.059 | 1 | ·
COc1cccc(C(=O)Nc2nc3c(s2)CN(C)CC3)c1 | · | · | -0.63 | 1.2 | ·
C/C(=N\NC(=O)C1COc2ccccc2O1)c1ccc(C)o1 (centres undefined) | · | · | -1.2 | 2* | ·
COc1ccc(-c2[nH]ncc2Oc2ccccc2OC)c(O)c1 | 81 | · | -2.3 | 2.5* | ·
COc1ccc(N=CC2=C(Nc3ccc(OC)cc3)c3c(C)nn(-c4ccccn4)c3CC2)cc1 | · | · | -4.2* | · | ·
SMILES | HER2 expr 66K | M1 ag | Cav3 T inh | PLAP act | M1 antag
CN(Cc1ccccc1)C(=O)NC1CCCCC1 | · | · | 0.47 | · | ·
O=C(OCc1c(Cl)cccc1Cl)c1cccnc1 | 107 | -0.68 | -0.83 | 1.1 | 0.55
Cn1c(SCC(=O)NCc2ccccc2)nnc1C1CC1 | 102 | -0.13 | 0.017 | 1 | 0.22
Cn1cccc1/C=C1/SC(=S)N(CC(=O)O)C1=O | · | · | -1.1 | · | ·
CC(=O)C1=NN(c2ccccc2)C2(S1)S/C(=C\c1ccccc1)C(=O)N2c1ccccc1 (centres undefined) | · | · | -1.8 | 1.1 | ·
CN(C)c1oc(-c2ccccc2Cl)nc1P(=O)(c1ccccc1)c1ccccc1 | · | · | -7.3* | 1.6 | ·
O=C(O)c1ccccc1N=Nc1ccc(O)cc1 | · | · | 0.46 | · | ·
CCC(=O)Nc1ccc(-c2nnc(SCC(=O)NCC3CCCO3)n2C)cc1 (centres undefined) | 109 | 0.64 | · | · | 0.035
CCOC(=O)c1c(C)[nH]c(C(=O)C(C)Sc2ccc(Cl)cc2)c1C (centres undefined) | · | · | -5.8* | 1.2 | ·
CC(=O)Nc1ccccc1-c1nc2ccc(C(=O)N3CCN(c4cccc(C)c4)C(C)C3)cc2[nH]c1=O (centres undefined) | · | · | -0.34 | 1.5 | ·
Cc1ccc(NC(=O)CN(C)S(=O)(=O)c2cccc3nsnc23)cc1Cl | 75 | -0.023 | -7.2* | 0.9 | 0.0079
C=C1CCN(c2ccc(C(=O)NCc3ccc(OC)cc3)cc2[N+](=O)[O-])CC1 | · | · | -2.3 | · | ·
O=C(O)CCNC(=O)c1ccc(Br)o1 | 88 | 0.084 | -0.28 | 1.1 | 0.77
Cc1noc(C)c1CSc1nc2[nH]ncc2c(=O)n1-c1ccccc1 | 65 | 0.0024 | -0.075 | · | 0.75
Cc1sc2nc(C(C)Nc3ccccc3N3CCOCC3)[nH]c(=O)c2c1C (centres undefined) | 59 | -0.41 | -2.4 | 1.2 | -0.037
O=C(Nc1cccc(NS(=O)(=O)c2ccc(S(=O)(=O)NC3CC3)cc2)c1)c1ccccn1 | 56 | -0.3 | -3.7 | 1.1 | -1.7
CN1CCN(C(=O)c2cc3c(C(F)(F)F)nn(C)c3s2)CC1 | · | · | 1.4 | 1 | ·
OCCN1CCN(Cc2cc(Cl)c3cccnc3c2O)CC1 | · | · | 0.69 | 2.2* | ·
O=C(CCCc1cccs1)Nc1nc2c(s1)CCCC2 | 71 | 0.46 | -7.6* | 1.2 | -0.45
Cc1[nH]nc(-c2ccc(O)cc2O)c1-c1ccc(Cl)cc1 | 70 | -0.65 | -4.8* | 1.6 | 1.3
CCOC(=O)CSc1nc2c(sc(=S)n2-c2ccccc2OC)c(=O)n1Cc1ccco1 | · | · | -5.6* | 1.4 | ·
Cc1ccc(N2C(=S)N=C(Nc3ccccc3C)C23CCOC(C)(C)C3)cc1 (centres undefined) | · | · | -6.1* | 0.8 | ·
CCOC(=O)C1=C(c2ccccc2)NC(SCC(=O)Nc2cccc(C)c2)=C(C#N)C1c1ccco1 (centres undefined) | 61 | 1.3 | -2.1 | 1 | 1.2
CCc1cc2c(=O)n(-c3ccc(C)cc3)cnc2s1 | · | · | -0.95 | · | ·
Cc1ccc(S(=O)(=O)NC(=O)c2ccc(-c3ccc(-c4ccccc4)cc3)o2)c(C)c1 | · | · | -4.3* | · | ·
SMILES | HER2 expr 66K | M1 ag | Cav3 T inh | PLAP act | M1 antag
CCOC(=O)c1c(C)n(C)c2ccc(OC)c(NC(=O)CN3CCN(C4CCCCC4)CC3)c12 | · | · | 0.39 | 2* | ·
CCN(CC)c1ccc(C2N(C(=O)N3CCOCC3)CCN2S(=O)(=O)c2ccc(C)cc2)cc1 (centres undefined) | · | · | -4.1* | 1.7 | ·
CC1=CC(=C2C(=O)c3ccccc3C2=O)C=C(C)N1Cc1ccco1 | 79 | -0.5 | · | 1 | -0.78
O=C(CSc1nnc(CNC(=O)c2cccs2)o1)Nc1cccc(C(F)(F)F)c1 | 128 | -0.19 | -5.5* | 0.9 | -0.16
COc1ccccc1/C=C1\SC(=O)N(CCC(=O)NNC(=O)c2ccccc2Cl)C1=O | · | · | 0.46 | 0.8 | ·
Cc1ccc(NC(=S)NNC(=O)c2cn(C)nc2C)cc1 | · | · | -0.54 | 2.3* | ·
O=C(Nc1nc2ccccc2[nH]1)C1CC(=O)N(c2ccc3c(c2)OCCO3)C1 (centres undefined) | 91 | -0.23 | -0.47 | 2.9* | -0.02
